This note sets out measurements from PubChem BioAssay (EPA / NIEHS).

What is called AC50 is the concentration giving half of the maximal activity seen.

Inconclusive results are not listed. Calls of active or inactive are those of the source. How the source made its calls: active means hit-call score of the fitted dose curve at least 0.9, where 1 is the maximum; inconclusive means response in the unintended direction; inactive means score below 0.9.

Test [1] has as its target human Beta-secretase (BACE), BACE1 (gene 23621) (UniProt P56817). As to the kind of experiment: NVS_ENZ_hBACE: NovaScreen (NVS) Enzymatic Assay for human Beta-secretase (BACE) (AID 2283140).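 Further: hits are inhibitors that reduce fluorescent substrate signal versus DMSO.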 Put shortly:
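Cell-free assay of recombinant Sf9-expressed human BACE with fluorescent substrate, read by fluorescence intensity after 1 h. Primary screen in duplicate at 25 uM; actives then run in concentration series; loss of signal relative to DMSO.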

Test [2] concerns the target human Esterase Plasma (ES), BCHE (gene 590) (UniProt P06276). Nature of the test: NVS_ENZ_hES: NovaScreen (NVS) Enzymatic Assay for human Esterase Plasma (ES) (AID 2283157). In short, it runs like this:
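Chemicals were added to plasma-extracted human enzyme in a cell-free format, and activity was read colorimetrically after 0.25 hour. Activity loss was referenced to DMSO; concentration-response top dose was 50 uM.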

Test [3] has as its target human Caspase 4 (CASP4), CASP4 (gene 837) (UniProt P49662). As to the kind of experiment: NVS_ENZ_hCASP4: NovaScreen (NVS) Enzymatic Assay for human Caspase 4 (CASP4) (AID 2283143). In short, it runs like this: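 The cell-free assay used E. coli-expressed enzyme with a fluorogenic substrate, read 2 h after dosing. Signal loss was scored versus DMSO. Screening was in duplicate at 25 uM, then singleton concentration-response up to 50 uM.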

Test [4] addresses human Dual Specificity Protein Phosphatase 3 (DUSP3), DUSP3 (gene 1845) (UniProt P51452). Nature of the test: NVS_ENZ_hDUSP3: NovaScreen (NVS) Enzymatic Assay for human Dual Specificity Protein Phosphatase 3 (DUSP3) (AID 2283152).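 Further: phosphatase activity of recombinant human DUSP3 on a fluorogenic substrate without cells.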 In short, it runs like this:
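Cell-free assay with recombinant human DUSP3 and fluorogenic substrate, read by fluorescence intensity. Primary screen ran duplicate at 25 uM; actives followed up in concentration series; loss of signal versus DMSO scored.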

For test [5], the target named is human Casein Kinase 1-delta (CK1D), CSNK1D (gene 1453) (UniProt P48730). As to the kind of experiment: NVS_ENZ_hCK1D: NovaScreen (NVS) Enzymatic Assay for human Casein Kinase 1-delta (CK1D) (AID 2283148). In short, it runs like this:
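Recombinant human CK1-delta, cell-free; fluorescent substrate with electrophoretic mobility-shift separation of product, read 1 h after dosing. Single 25 uM duplicate screen, then concentration-response up to 50 uM; loss of signal vs DMSO.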

For test [6], the target named is human Colony Stimulating Factor 1 Receptor (CSF1R), CSF1R (gene 1436) (UniProt P07333). Nature of the test: NVS_ENZ_hCSF1R: NovaScreen (NVS) Enzymatic Assay for human Colony Stimulating Factor 1 Receptor (CSF1R) (AID 2283150). Put shortly: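 Cell-free recombinant human CSF1R kinase with fluorescent substrate, product separated by electrophoretic mobility shift; read 1 h after dosing. Primary screen at 25 uM in duplicate, actives then in concentration-response up to 50 uM, relative to DMSO.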

Test [7] has as its target human AKT serine/threonine Kinase 2 (AKT2), AKT2 (gene 208) (UniProt P31751). Nature of the test: NVS_ENZ_hAKT2: NovaScreen (NVS) Enzymatic Assay for human AKT serine/threonine Kinase 2 (AKT2) (AID 2283141). Put shortly: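 Cell-free fluorescence/electrophoretic mobility shift readout of recombinant human AKT2 activity, 1 h after chemical dosing. Duplicate primary screen at 25 uM, then singleton concentration-response up to 50 uM; loss of signal versus DMSO baseline.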

The target in test [8] is human Caspase 8 (CASP8), CASP8 (gene 841) (UniProt Q14790). Nature of the test: NVS_ENZ_hCASP8: NovaScreen (NVS) Enzymatic Assay for human Caspase 8 (CASP8) (AID 2283146). In short, it runs like this: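 E. coli-expressed enzyme was used in a cell-free fluorogenic substrate assay read 1 h after dosing. Loss of signal was scored relative to DMSO, and the primary screen was run in duplicate at 25 uM.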
Chain of human Caspase 8 (CASP8), CASP8 (gene 841) (Q14790 whole entry, looked up): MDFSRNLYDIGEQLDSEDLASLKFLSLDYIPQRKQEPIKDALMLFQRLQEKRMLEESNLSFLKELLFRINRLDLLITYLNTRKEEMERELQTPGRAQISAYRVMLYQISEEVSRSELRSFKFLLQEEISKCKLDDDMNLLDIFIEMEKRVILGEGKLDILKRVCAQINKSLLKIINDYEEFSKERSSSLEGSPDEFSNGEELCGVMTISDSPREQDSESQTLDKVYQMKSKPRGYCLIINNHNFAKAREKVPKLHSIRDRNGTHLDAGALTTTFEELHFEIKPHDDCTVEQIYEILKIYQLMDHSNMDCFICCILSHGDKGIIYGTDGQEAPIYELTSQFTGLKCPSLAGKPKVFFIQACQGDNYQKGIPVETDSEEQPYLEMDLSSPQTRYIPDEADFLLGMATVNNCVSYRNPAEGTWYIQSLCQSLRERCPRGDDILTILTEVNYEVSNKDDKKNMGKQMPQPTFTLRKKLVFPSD

Chain of human Dual Specificity Protein Phosphatase 3 (DUSP3), DUSP3 (gene 1845) (P51452 whole entry, looked up): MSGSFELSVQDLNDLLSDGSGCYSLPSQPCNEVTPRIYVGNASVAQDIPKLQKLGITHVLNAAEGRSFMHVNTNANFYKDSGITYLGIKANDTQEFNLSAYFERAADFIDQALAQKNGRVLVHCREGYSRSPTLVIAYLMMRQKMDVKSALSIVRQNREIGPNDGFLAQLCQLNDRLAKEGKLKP
Chain of human Esterase Plasma (ES), BCHE (gene 590) (P06276 whole entry, looked up): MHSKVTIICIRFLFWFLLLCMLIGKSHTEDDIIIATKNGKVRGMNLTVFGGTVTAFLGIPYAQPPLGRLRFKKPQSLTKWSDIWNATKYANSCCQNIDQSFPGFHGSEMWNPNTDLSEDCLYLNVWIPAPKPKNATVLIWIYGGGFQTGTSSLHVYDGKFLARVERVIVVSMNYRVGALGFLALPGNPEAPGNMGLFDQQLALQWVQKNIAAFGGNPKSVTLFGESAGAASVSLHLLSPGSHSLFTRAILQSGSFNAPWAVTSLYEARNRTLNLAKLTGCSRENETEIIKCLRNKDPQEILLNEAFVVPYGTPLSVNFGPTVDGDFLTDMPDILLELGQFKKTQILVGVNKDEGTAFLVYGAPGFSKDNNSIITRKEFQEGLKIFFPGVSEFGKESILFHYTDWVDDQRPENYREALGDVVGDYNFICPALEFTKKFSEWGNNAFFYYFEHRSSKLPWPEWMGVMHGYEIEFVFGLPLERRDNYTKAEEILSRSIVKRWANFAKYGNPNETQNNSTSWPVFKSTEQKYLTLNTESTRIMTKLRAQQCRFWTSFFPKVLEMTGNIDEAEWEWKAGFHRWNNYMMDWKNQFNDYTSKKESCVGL
Chain of human Beta-secretase (BACE), BACE1 (gene 23621) (P56817 whole entry, looked up): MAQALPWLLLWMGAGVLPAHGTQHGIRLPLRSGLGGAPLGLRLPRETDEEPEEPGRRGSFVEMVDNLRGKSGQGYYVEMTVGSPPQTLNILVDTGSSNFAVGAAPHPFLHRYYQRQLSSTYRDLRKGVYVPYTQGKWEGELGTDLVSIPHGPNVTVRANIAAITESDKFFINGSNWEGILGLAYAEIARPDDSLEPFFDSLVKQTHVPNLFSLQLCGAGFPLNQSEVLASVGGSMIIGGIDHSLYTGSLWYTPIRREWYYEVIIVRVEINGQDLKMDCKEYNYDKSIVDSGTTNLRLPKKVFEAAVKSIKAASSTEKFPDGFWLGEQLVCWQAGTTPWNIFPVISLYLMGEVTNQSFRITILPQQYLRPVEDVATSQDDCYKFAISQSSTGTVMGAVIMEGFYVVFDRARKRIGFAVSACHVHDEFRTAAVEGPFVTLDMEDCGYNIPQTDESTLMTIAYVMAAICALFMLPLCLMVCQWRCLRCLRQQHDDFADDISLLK
Chain of human Casein Kinase 1-delta (CK1D), CSNK1D (gene 1453) (P48730 whole entry, looked up): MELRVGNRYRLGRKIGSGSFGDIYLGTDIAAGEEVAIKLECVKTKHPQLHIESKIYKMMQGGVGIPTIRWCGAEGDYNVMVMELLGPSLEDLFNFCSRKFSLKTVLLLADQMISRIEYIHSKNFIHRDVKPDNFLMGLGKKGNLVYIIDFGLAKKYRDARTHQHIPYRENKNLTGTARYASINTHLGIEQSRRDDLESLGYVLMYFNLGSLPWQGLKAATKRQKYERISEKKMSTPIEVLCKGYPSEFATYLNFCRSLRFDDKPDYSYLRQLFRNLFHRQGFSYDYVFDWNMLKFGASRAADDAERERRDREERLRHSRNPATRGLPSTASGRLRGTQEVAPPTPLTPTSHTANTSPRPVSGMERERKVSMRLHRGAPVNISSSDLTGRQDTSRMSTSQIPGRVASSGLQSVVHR
Chain of human Caspase 4 (CASP4), CASP4 (gene 837) (P49662 whole entry, looked up): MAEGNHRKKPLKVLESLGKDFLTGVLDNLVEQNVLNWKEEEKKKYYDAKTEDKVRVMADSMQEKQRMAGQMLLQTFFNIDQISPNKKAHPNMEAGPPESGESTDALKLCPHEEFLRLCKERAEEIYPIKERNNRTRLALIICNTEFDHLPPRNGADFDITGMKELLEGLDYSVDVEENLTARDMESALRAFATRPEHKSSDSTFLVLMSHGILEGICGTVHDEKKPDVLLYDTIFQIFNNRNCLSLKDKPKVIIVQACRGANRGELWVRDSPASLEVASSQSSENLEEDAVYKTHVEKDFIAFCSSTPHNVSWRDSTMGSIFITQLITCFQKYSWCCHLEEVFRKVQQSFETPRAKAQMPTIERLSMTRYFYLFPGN
Chain of human Colony Stimulating Factor 1 Receptor (CSF1R), CSF1R (gene 1436) (P07333 whole entry, looked up): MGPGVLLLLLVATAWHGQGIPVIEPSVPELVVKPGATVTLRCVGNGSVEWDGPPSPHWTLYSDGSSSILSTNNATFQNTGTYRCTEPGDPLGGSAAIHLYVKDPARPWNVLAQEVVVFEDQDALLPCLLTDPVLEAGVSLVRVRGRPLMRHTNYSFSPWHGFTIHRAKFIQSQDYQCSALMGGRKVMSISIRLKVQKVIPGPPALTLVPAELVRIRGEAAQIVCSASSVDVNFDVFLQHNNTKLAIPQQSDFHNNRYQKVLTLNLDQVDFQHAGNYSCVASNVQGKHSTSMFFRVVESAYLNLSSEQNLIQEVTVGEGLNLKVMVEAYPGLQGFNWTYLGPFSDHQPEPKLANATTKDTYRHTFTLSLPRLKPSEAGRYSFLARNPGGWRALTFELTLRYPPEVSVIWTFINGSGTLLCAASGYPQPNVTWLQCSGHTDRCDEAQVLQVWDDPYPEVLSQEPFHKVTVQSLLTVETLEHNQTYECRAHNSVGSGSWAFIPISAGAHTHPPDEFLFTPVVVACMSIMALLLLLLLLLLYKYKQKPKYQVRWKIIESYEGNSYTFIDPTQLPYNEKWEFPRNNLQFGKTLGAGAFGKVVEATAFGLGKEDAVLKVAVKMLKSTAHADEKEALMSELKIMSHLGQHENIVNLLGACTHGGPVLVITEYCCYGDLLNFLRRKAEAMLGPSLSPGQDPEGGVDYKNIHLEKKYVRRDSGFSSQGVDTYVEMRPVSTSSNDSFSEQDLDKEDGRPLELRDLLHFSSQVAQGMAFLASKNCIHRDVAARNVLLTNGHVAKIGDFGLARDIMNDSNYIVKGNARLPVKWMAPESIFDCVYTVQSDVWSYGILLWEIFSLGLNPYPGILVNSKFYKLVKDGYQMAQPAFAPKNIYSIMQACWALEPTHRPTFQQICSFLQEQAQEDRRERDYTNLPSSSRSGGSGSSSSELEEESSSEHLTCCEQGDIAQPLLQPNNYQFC
Chain of human AKT serine/threonine Kinase 2 (AKT2), AKT2 (gene 208) (P31751 whole entry, looked up): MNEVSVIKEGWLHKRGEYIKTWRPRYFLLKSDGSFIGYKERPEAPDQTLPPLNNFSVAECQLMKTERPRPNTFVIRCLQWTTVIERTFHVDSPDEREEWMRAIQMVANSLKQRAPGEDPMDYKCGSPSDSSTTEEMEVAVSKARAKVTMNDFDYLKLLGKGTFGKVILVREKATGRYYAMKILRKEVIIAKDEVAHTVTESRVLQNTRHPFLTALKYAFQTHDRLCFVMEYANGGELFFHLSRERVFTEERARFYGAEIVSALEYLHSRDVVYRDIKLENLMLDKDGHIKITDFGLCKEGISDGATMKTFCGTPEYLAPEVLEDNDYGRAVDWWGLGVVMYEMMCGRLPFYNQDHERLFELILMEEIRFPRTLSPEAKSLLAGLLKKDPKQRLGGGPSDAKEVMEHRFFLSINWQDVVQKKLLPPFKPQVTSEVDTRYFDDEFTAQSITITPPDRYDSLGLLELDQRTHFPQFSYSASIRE

As for `CN(C)C(=O)C1(N2CCCCC2)CCN(CC[C@@]2(c3ccc(Cl)c(Cl)c3)CN(C(=O)c3ccccc3)CCO2)CC1`, the result in test [1] was inactive. In test [2], the AC50 is 17.5 µM (active).

As to `CCN(Cc1cccnc1)C(=O)c1cccc(Cl)c1[C@]1(C)C(=O)N(Cc2ccc(OC)cc2OC)c2ccc(Cl)cc21`, the outcome in test [3] was inactive. In addition, the results for the AC50 in test [4] and in test [2] were 14.1 µM (active) and 16.8 µM (active), respectively.

Take `O=C(O)Cc1cc(I)c(Oc2ccc(O)c(I)c2)c(I)c1`: the molecule was called inactive in test [1], in test [5] and in test [6].

As to `NC(=O)c1nc(-c2cccc(-c3cc(F)ccc3OCC(F)(F)C(F)(F)F)c2)n[nH]1`, in test [1], the molecule was classed as inactive.

Turning to `Cc1ccc(C(C)C)cc1`, the molecule was classed as inactive in test [1].

Turning to `COc1ccc2cc(S(=O)(=O)N[C@H](CC(=O)N[C@H](Cc3ccc(CN4[C@H](C)CCC[C@@H]4C)cc3)C(=O)N(C)C(C)C)c3ccc4c(c3)OCO4)ccc2c1`, the call in test [1] was inactive. Also, the AC50 is 3.86 µM (active) in test [4] and 7.52 µM (active) in test [2].

Turning to `CCOC(=O)O[C@H](C)OC(=O)c1ccc2c(c1)cc(C(=O)NC1CCN(C(C)C)CC1)n2Cc1cc(-c2ccc(Cl)s2)on1`, the AC50 in test [1] is 0.447 µM (active); in test [7], 23.6 µM (active); in test [2], 9.43 µM (active).

As to `CC(=O)N1CCN(c2ccc(OC[C@H]3CO[C@](Cn4ccnc4)(c4ccc(Cl)cc4Cl)O3)cc2)CC1`, the result in test [1] and in test [5] was inactive.

Take `OCCO`: in test [1], the outcome was inactive.

Take `NCc1cccc(C2CCN(C(=O)c3ccc(C#Cc4ccccc4F)o3)CC2)c1`: the AC50 in test [1] is 41.8 µM (active); in test [2], 25 µM (active).

With `CO[C@H]1/C=C/O[C@@]2(C)Oc3c(C)c(O)c4c(O)c(c(/C=N/N5CCN(C)CC5)c(O)c4c3C2=O)NC(=O)/C(C)=C\C=C\[C@H](C)[C@H](O)[C@@H](C)[C@@H](O)[C@@H](C)[C@H](OC(C)=O)[C@@H]1C`, the molecule was classed as inactive in test [1]. For the same molecule, the AC50 in test [8] is 6.48 µM (active); in test [4] it was 7.6 µM (active).
